HIF-2a inh = blocks HIF-2a reporter activity; inhibition, % at 18.8 µM; AID 624352; 786-0 RCC cells HIF-2a reporter, luciferase luminescence, overnight; 360,000 tested, 0.72% active;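 active means inhibition of the luminescence signal of 40% or more relative to plate controls, in a single-dose primary screen at 18.75 µM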
KKLEB tox = counter-screen for CF NF-kB inhibitors: cytotoxicity | KKLEB CF airway cells viability, ATPlite luminescence, overnight; stronger effect = lower value; cells stimulated with P. aeruginosa culture filtrate | activity change (cytotoxicity), % at 5 µM | AID 602141 | 360,000 tested, 0.36% active;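 active means corrected activity change at or below -50% at 5 µM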
Peg3 promoter = reduces Peg3 promoter-driven luciferase expression in HeLa | inhibition, % at 20 µM | 360,000 tested, 1.7% active | HeLa PEG-Prom luciferase reporter, luminescence, overnight;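 active means inhibition of at least 50% at 20 µM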
TRAIL sens C8 = sensitizes caspase-8 expressing cells to TRAIL. NB7+C8 cells + TRAIL, ATPlite viability luminescence. inhibition (viability loss, TRAIL sensitization), % at 10 µM. AID 624354. 360,000 tested, 1% active;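 active means compounds causing at least 50% loss of cell viability in the single-dose screen, relative to plate controls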
PPC-1+TRAIL kill = PPC-1 cancer cell killing with TRAIL present; PPC-1 cells + TRAIL, ATPLite viability luminescence; cell killing (% activity), % at 4 µM or 5 µM; AID 1443; 220,000 tested, 0.41% active;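 active means cell killing above 50% in the first pass at 4 µM, then a duplicate retest at 5 µM averaging 50% or more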
CF NFkB inh = cystic fibrosis NF-kB activation inhibition | KKLEB NF-kB-GFP reporter, PAF-induced, GFP fluorescence overnight | inhibition, % at 5 µM | 360,000 tested, 0.86% active | AID 588850;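 active means at least 50% inhibition at 5 µM, scaled per plate between neutral and stimulator controls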;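 further: PAF is a Pseudomonas aeruginosa culture filtrate used as stimulus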
PPC-1 tox = kills PPC-1 cells; shares compounds with PPC-1+TRAIL kill; PPC-1 viability, ATPlite luminescence, overnight; cytotoxicity, % at 5 µM; 1,200 tested, 50% active; AID 1447;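 active means reconfirmed compounds whose average cytotoxicity reaches 50% or more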
Hits are given with their value; . = inactive; / = no result shown. Most compounds without a hit are left out; they make up all but 3.1% or so of the library.

SMILES	HIF-2a inh	KKLEB tox	Peg3 promoter	TRAIL sens C8	PPC-1+TRAIL kill	CF NFkB inh	PPC-1 tox
O=C(Nc1ccc(NC(=O)c2ccco2)nc1)c1ccco1	.	.	.	69	53	.	52
COc1ccc(N(C(=O)c2snc(C(N)=O)c2N)C(C(=O)NC2CCCCC2)c2ccc(F)cc2)c(OC)c1 (configuration not stated)	.	.	.	.	/	.	/
CCN(CC)CCCNC1=C(Cl)C(=O)c2ccccc2C1=O	84	.	.	94	.	65	.
CCOC(=O)Nc1ccc(S(=O)(=O)NCCCN2CCOCC2)cc1	.	.	.	.	.	.	.
COc1ccc2cc(C#N)c(SCC(=O)Nc3nonc3C)nc2c1	.	.	.	.	/	.	/
CCN(CC)c1ccc(C2N(C(=O)N3CCOCC3)CCN2S(=O)(=O)c2ccc(C)cc2)cc1 (configuration not stated)	.	.	.	.	.	.	.
C/C(=N/OCC(=O)Nc1ccc(C)cc1C)c1cccs1	.	.	.	.	.	.	.
O=C1CCC(=O)N1c1nc2nc(-c3ccccc3)cc(-c3ccccc3)n2n1	.	.	.	.	.	.	.
Cc1ccc(-c2nc(N/N=C/c3cccnc3)c3ccccc3n2)cc1	.	-71	.	91	91	.	85
CCOC(=O)c1nn(-c2ccc3c(c2)CCN3C(C)=O)cc1O	.	.	.	62	.	.	.
CC(=O)SCC(=O)N=c1sc2cc(F)ccc2n1C	.	.	.	.	.	.	/
NC(=O)c1ccsc1NC(=O)c1ccc(N2CCCC2=O)cc1	.	.	.	80	77	.	74
COc1ccc(C(=O)O/N=C(\N)c2ccccc2)c(OC)c1	.	.	.	.	.	.	.
COc1ccc(OC)c(-c2csc(NC(=O)CSc3nnnn3C)n2)c1	.	.	.	.	/	.	/
O=C(Nc1ccc2c(c1)OCO2)N1CCN(Cc2ccco2)CC1	.	.	.	73	76	.	74
Cc1cnc(NC(=O)c2sc3ccccc3c2Cl)s1	.	-54	.	82	70	.	68
CC1(C(=O)NCc2cccc3ccccc23)CCN1Cc1ccc(OC(F)(F)F)cc1 (configuration not stated)	.	.	.	.	/	.	/
Cc1nc([N+](=O)[O-])c(Br)n1CC(=O)c1ccc(Cl)cc1	.	.	.	.	.	.	/
COC(=O)c1c(N)[nH]c(C(=O)c2ccccc2)c1-c1ccccc1Br	.	/	/	.	/	/	/
CCCS(=O)(=O)NC(=O)C1(C)CCN(C(=O)c2cccc(C)c2C)C1 (configuration not stated)	.	.	.	.	/	.	/
COc1ccccc1-c1nnc(NC(=O)C(C)Sc2nncn2C)s1 (configuration not stated)	.	.	.	.	.	.	/
COc1ccc(CCNC(=O)c2cc([N+](=O)[O-])ccc2N2CCOCC2)cc1	.	.	.	.	/	.	/
COc1ccccc1-c1nnc(NC(=O)CSc2nncn2C)s1	.	.	.	83	77	.	68
N/C(=N\OC(=O)c1ccc(Cl)cc1Cl)c1ccccc1	.	.	.	94	65	.	62
Cc1noc(C)c1C(=O)Nc1cccc(S(=O)(=O)N2CCOCC2)c1	.	.	.	.	/	.	/
SMILES	HIF-2a inh	KKLEB tox	Peg3 promoter	TRAIL sens C8	PPC-1+TRAIL kill	CF NFkB inh	PPC-1 tox
COCCn1c(N)c(N(Cc2ccccc2)C(=O)c2ccc(-c3ccc(Cl)cc3)o2)c(=O)[nH]c1=O	.	.	.	.	/	.	/
CC(C)c1nnc(NC(=O)c2sc3ccccc3c2Cl)s1	.	.	.	.	.	.	/
COc1cccc(-c2noc(CCC(=O)NC3CCCCC3)n2)c1	.	.	.	.	.	.	.
Cc1ccc2c(c1)[nH]c1c(N3CCN(Cc4ccccc4)CC3)ncnc12	.	.	.	.	.	.	/
O=C(NCCNCCO)c1c(O)c2cccc3c2n(c1=O)CCC3	.	.	.	.	.	.	.
COc1ccc(CC(=O)O/N=C(\N)c2ccccc2)cc1OC	.	.	.	.	/	.	/
O=C(CCCN1C(=O)/C(=C/c2cccs2)SC1=S)Nc1ccc(C(=O)O)cc1	.	.	.	.	.	.	/
COc1cc(/C=C(/C#N)c2nc3ccccc3[nH]2)ccc1OCC(=O)Nc1ccccc1C	.	.	104	87	.	.	.
O=C(O)C/C(=C\c1cccc(NC(=O)c2ccccc2Cl)c1)c1nc2ccccc2s1	.	.	.	.	.	.	/
Cc1ccc(C)c(C(O)c2ncc(-c3cccc(C(F)(F)F)c3)[nH]2)c1 (configuration not stated)	.	.	.	.	/	.	/
CCNC(=S)NNC(=O)c1cc(-c2ccc(OCC)cc2)nc2ccccc12	.	-51	.	86	93	.	93
Cc1cnc(NC(=O)c2cc3ccccc3o2)s1	.	.	.	.	51	.	54
CCn1cc(-c2cc(C(=O)O)c3ccccc3n2)cn1	.	.	.	62	51	.	55
O=C(O)Cc1c[nH]c2ccccc12	.	.	.	.	/	.	/
Cc1cc(=O)oc2cc(O[C@@H]3O[C@H](CO)[C@@H](O)[C@H](O)[C@H]3O)ccc12	.	.	.	.	/	.	/
COc1cccc2c1C(=O)O/C2=C/c1ccc2c(c1)OCO2	.	-73	.	63	.	.	.
NS(=O)(=O)c1ccc(CCNc2ccn3nc(-c4ccc(OCCN5CCOCC5)cc4)cc3n2)cc1	.	.	.	.	/	.	/
Cc1ccc([C@H]2C[C@@H](n3cc(C4CC4)nn3)[C@H](O)CN2C(=O)C2CCCCC2)cc1	.	.	.	.	/	.	/
Cc1cc(NC(=O)CSc2ccc(-c3nc4cc(C)c(C)cc4[nH]3)cn2)no1	.	.	.	.	59	.	.
CCCN(CCC)C(=O)c1ccc2nc(-c3ccc(OC)c(OC)c3)c(-c3ccc(OC)c(OC)c3)nc2c1	.	.	.	.	/	.	/
COc1ccc(-c2cn3cc(C)ccc3n2)cc1OC	.	.	.	72	75	.	73
O=C(CN1C(=O)NC2(CCCCCC2)C1=O)NCc1ccccc1	.	.	.	.	/	.	/
CCCC(=O)N1CCCC1(C)C(=O)Nc1ccc2nc(C)ccc2c1 (configuration not stated)	.	.	.	.	/	.	/
Fc1ccc(CSc2nc3ccccc3[nH]2)cc1	.	.	.	.	.	.	.
Cc1ccnc(NC(=O)/C=C/c2ccccc2Cl)c1	.	.	.	55	.	.	.
Cc1sc(=NC(=O)c2ccco2)n(C)c1-c1ccccc1	.	.	.	78	76	.	74
Nc1nc(N)nc(-c2ccccc2)n1	.	.	.	.	.	.	/
